# Experimental data: the supplement of paper PMC10105736
# Values without a mark were called inactive.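 How the source made its calls: active = MAPPIT score above the 99th percentile of random reference set scores in the same batch; inactive = at or below it.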
# B1: DCTN1-p150 (protein)
# chain: MSEKNLKVGARVELTGKDLLGTVAYVGMTSFAVGKWVGVVLDEPKGKNSGSIKGQQYFQCDENCGMFVRPTQLRLLEAAPGSRRSIEDVSGATPTAAQPTKARLSSSRTSLSSSRQSLLGSRTQLTTSLSERTASSSSIGPRKSLAPQNSKDKESPSTSLAEGAPAASGGNGAASHASSKRASFVETGFLEILKPQFTPSQPLRSPSFTMPSNSGAEDKVALLEAQKTSAELQAQLADLTEKLETLKQRRNEDKERLREFDKMKIQFEQLQEFRTKIMGAQASLQKELLRAKQEAKDAIEAKEQHAQEMADLADNVEMITLDKEMAEEKADTLQLELESSKERIEELEVDLELLRSEMQNKAESAIGNISGGGDSPGLSTYEFKQLEQQNIRLKETLVRLRDLSAHDKHDIQKLSKELEMKRSEVTELERTKEKLSAKIDELEAIVADLQEQVDAALGAEEMVEQLAEKKMELEDKVKLLEEEIAQLEALEEVHEQLVESNHELELDLREELDLANGAKKEVLRERDAAIETIYDRDQTIVKFRELVQKLNDQLTELRDRNSSNEKESLQDPSLKMVTETIDYKQMFAESKAYTRAIDVQLRQIELSQANEHVQMLTAFMPESFMSRGGDHDSILVILLISRIVFKCDIVVSQTRERFPPVDAITREAVTQGHAVQQYAFKCRLLHYVHSLQCALHQILYGLNSCQPDTLLRAGSSLPEMVAQEKIVDGIIELLKSNQLDENSTTDNIEKCVAFFNAMNSVLLAGEQLLNEIQMIRDCVASLGAACESILSDTAIAKVIIQEAGATSDSVLLIQFLNENMESVRQQVKLIKRRLPSDQHVIKSGLSQHKVEAMRGLAQNISRIMSAMHQATKQSLAAIVSTIESDNAAEHTLPQEKYWALLTASCERIYEQDDRGPTQNFKTLLAQANSDLQLIAQHLLDKEYDIISAANNASNQQKSGAHSTPITQRAQLIKKQLEQKNVLAATLENREADVKQLKVAAKMKQNELSEMQIRKDLAEKKLSVLQNEYEHAVDKWKQKYEETSLQLQLKEKEFEETMDHLQSDIDALESEKSDLRDKLKLNSTTGKVQPGSESHSPHNISLSGNTSTAPGISNVSYSAPAGTAPVVAEEVELLKNAFNQERNQRLRLQAQDMRAKLSQFEPLHVPQPQDQRITALESELTRMKHAWVLSLLQVRSQDSVNSGTRIDAVALQRRNQPVPLKGEISSKASQLASDILTEYLQRKPHRATHGQFASFPTVDVKRVLQI
# B2: Pgd (protein)
# chain: MSGQADIALIGLAVMGQNLILNMDEKGFVVCAYNRTVAKVKEFLANEAKDTKVIGADSLEDMVSKLKSPRKVMLLVKAGSAVDDFIQQLVPLLSAGDVIIDGGNSEYQDTSRRCDELAKLGLLFVGSGVSGGEEGARHGPSLMPGGHEAAWPLIQPIFQAICAKADGEPCCEWVGDGGAGHFVKMVHNGIEYGDMQLICEAYHIMKSLGLSADQMADEFGKWNSAELDSFLIEITRDILKYKDGKGYLLERIRDTAGQKGTGKWTAIAALQYGVPVTLIGEAVFSRCLSALKDERVQASSVLKGPSTKAQVANLTKFLDDIKHALYCAKIVSYAQGFMLMREAARENKWRLNYGGIALMWRGGCIIRSVFLGNIKDAYTSQPELSNLLLDDFFKKAIERGQDSWREVVANAFRWGIPVPALSTALSFYDGYRTAKLPANLLQAQRDYFGAHTYELLGQEGQFHHTNWTGTGGNVSASTYQA
# B3: Fcp3C (protein)
# chain: MDGAKAEVFSVSVDTKMGAFKNSLLLLTLLLAIHLEASKIVYKKPLYGNSNIIKDKRIKTKPVKLETSTMSSTGVASSSTTAEEDWPTAVEFVIMTTPASELEASTETIGNNGTTETTVGEAPIIGSSEGSTRSMEPTTASPLMSTNPSSSSSLVSTIPLPPTAGLPVQDNQPVPCTCGVFLSSQIPNGLPTKPLIHQELDHMFPCNAIGRKQCQTKCLETIVQHLPNSANIVCSALGHDCHKERAYLFIKNCHNQWVNTNLQAGREYCCRSGVPYRCPLMG
# B4: swa (protein)
# chain: MSLQDESFPTDELFDQLNNLSSSGARNTWFAEHHKPAVFERDTAPFLEICYADPDFDADGDVANKSAKTCVSDPVGRDQEDEDDYDEDVDGDDHKLGCEKAPLGSGRSSKAVSYQDIHSAYTKRRFQHVTSKVGQYIAEIQAQDQKRRNVKFAGFQRVNSMPESLTPTLQQVYVHDGDFKVDKNCQTHSNSDSNYNSNSNNSSSSFDRLLAENESLQQKINSLRVEAKRLQGFNEYVQERLDRKTDDFVKMKCNFETLRTELSECQQKLRRQQDNSQHHFMYHIRSATSAKATQTDFLVDTIPASGNVLVTPHPLGDLTYNSSKGSIELALLSVAPSARVAQNPVQVQRAIHPQSLDFSSVSTEADGSGSGEHRVETSSRALVRRTPAPNNSETSQPSSNDSAIEVEAHEEERPSSRRQWEQQGELISPRQWGQHEGMYYFDKRNNRVIEVMGFNISQGRNQSHDTIHNQSINDSQTRLLVHSMSMSHLEAHDHFRSKRTTLGSRMLRFLGPCVRCRNGDPLNRSNVTYKDGLPAMPEEEFVDQRNQR
# What was measured:
# Experiment in all cases: MAPPIT interaction score (arbitrary units); higher = stronger binary interaction signal, active = hit call of the paper
# [1] = target: sw; settings: pair source set: Lit-BM-16
# [2] = target: up; settings: MAPPIT configuration: N-N; pair source set: RRS
# [3] = target: tup; settings: MAPPIT configuration: N-N; pair source set: Curagen_low_conf
# [4] = target: yip2; settings: MAPPIT configuration: N-N; pair source set: Curagen_high_conf
# 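Further: HEK293T cells with Epo stimulation, STAT-responsive firefly luciferase reporter, fold induction versus unstimulated cells divided by the larger fold induction of two negative controls lacking either bait or prey.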
binder,measurement,setting,value
B1,MAPPIT interaction score,[1]; MAPPIT configuration: N-C,0.412
same,MAPPIT interaction score,[1]; MAPPIT configuration: N-N,-0.153
B2,MAPPIT interaction score,[2],0.146
B3,MAPPIT interaction score,[3],-0.265
B4,MAPPIT interaction score,[4],1.92
